The values that follow come from PubChem BioAssay (NCI).

Molecules are shown by their SMILES. Compounds without any hit were thinned out: in the full panel of roughly 83,000, 20% have a hit.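 Note: values are percent growth. 100 is the growth of untreated cells, values between 100 and 0 indicate rising inhibition; between -100 and 0 indicates cell death.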 Values without a mark were called inactive. The source made the active and inactive calls. How the source made its calls: active means growth percent below 10; inactive means the rest.

This assay has as its system HL-60(TB) leukemia. In words: NCI-60 one-dose screen, 48 h (100 = growth as untreated, 0 = no growth, -100 = all killed). The settings on record: 10 µM unless noted.
With `Cc1cc(Nc2nc(N3CCOCC3)nc3ccccc23)n[nH]1`, the growth is 63.1%.

As for `CCOC(=O)c1c(C)oc2ncnc(Nc3ccc(NC(=O)Nc4ccc(CC)cc4)cc3)c12`, the growth is 103%.

As to `COC(=O)c1ccc2nc(-c3cc4ccccc4n3C)n(CCCCOc3cc4c(cc3OC)C(=O)N3CCC[C@H]3C=N4)c2c1`, the growth is -36.2% (active).

Consider `COC(=O)[C@]12CC[C@@H](C)[C@H](C)[C@@H]1C1=CC[C@@H]3[C@@]4(C)C(C=O)=C[C@@](C)(COS(C)(=O)=O)C4[C@H](O)C[C@@]3(C)[C@]1(C)CC2` (stereo partly drawn), for which the growth is -34.4% (active).

Consider `COc1cc2c(cc1O)CCN1C[C@@H](CC(C)C)[C@@H](O)C[C@@H]21`, for which the growth was 73.7%.

Regarding `COc1cc2ncn3c(=O)c4c5c(sc4nc3c2cc1OC)CCCCC5`, the growth is 100%.

For `O=c1sn(-c2cccc3ccccc23)c(=O)n1Cc1ccccc1`, the growth is 51.2%.

`Cc1ccc(S(=O)(=O)NCCN2c3nc4ccccc4cc3Sc3cc4ccccc4nc32)cc1`: the growth was 94.4%.

On to `CN1CCN(CCCOc2ccc3ncnc(Nc4ccc(OCc5cccc(F)c5)c(Cl)c4)c3c2)CC1`, for which the growth was -42.3% (active).

Consider `O=C(/C=C/C12c3ccccc3C(c3ccccc31)C1C(=O)NC(=O)C12)c1ccc(I)cc1` (stereo not drawn), for which the growth is 6.86% (active).

In the case of `Cc1cc(CO)c(O)c(CO)c1`, the growth is 80.5%.

On to `CCn1cc(C(=O)NNC(=S)Nc2ccc(C)cc2)c(=O)c2ccc(C)nc21`, for which the growth is 94.5%.

For the molecule `N#Cc1nc(-c2ccccc2)oc1S(=O)(=O)N1CCN(c2ccc(F)cc2)CC1`, the growth was 28.1%.
